# Assay results: PubChem BioAssay
# The list shows a part of the results. The source made the active and inactive calls.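 Rule for the calls, unless noted: active = GFP response above 150% of the DMSO level; inconclusive = fewer than 70 events counted for a yeast strain; inactive = the rest.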
# Legend:
# [1] = hit retest on RPL19A-GFP reporter strain – cell-based, S. cerevisiae, flow cytometry, cherry picks, mother/daughter gates, confirmation (AID 2270;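 active = GFP response below 50% of the DMSO control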); details: 3 h, at 10 µM, stronger effect = lower value, 100 = same GFP as DMSO wells
# [2] = yeast TOR pathway reporter LAP4-GFP change – cell-based, cherry picks, flow cytometry, mother/daughter gates, confirmation (AID 2271;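 active = GFP response above 150% of the DMSO control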;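 note: ratio of sample to DMSO plate mean so 100% equals DMSO level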); details: S. cerevisiae LAP4-GFP strain, 3 h, at 10 µM, stronger effect = higher value, 100 means same as DMSO control
# [3] = TOR pathway reporter MEP2-GFP, retest of hits – S. cerevisiae, flow cytometry GFP, cherry picks, confirmation (AID 2272;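 active = GFP response above 150% of the DMSO control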;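 note: ratio of well signal to plate DMSO mean so 100% equals DMSO level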); details: S. cerevisiae MEP2-GFP strain, 3 h, at 10 µM, stronger effect = higher value
# [4] = yeast AGP1-GFP fluorescence change, single-dose – cell-based, flow cytometry, S. cerevisiae, cherry picks, confirmation (AID 2273);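 note: median GFP channel fluorescence over the whole cell population gate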; details: S. cerevisiae AGP1-GFP strain, 3 h, at 10 µM
# [5] = TOR pathway CIT2 reporter hit retest – S. cerevisiae, GFP fusion, cherry picks, mother/daughter gates, confirmation (AID 2274); details: S. cerevisiae CIT2-GFP strain, flow cytometry, 3 h, at 10 µM, stronger effect = higher value
# [6] = green-channel fluorescence artefact in S. cerevisiae – s288c strain, artefact control for yeast TOR pathway GFP screen, dose response (AID 2757;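 active = fluorescence span over the dose series, or activity score, above about 33, limit read from the data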;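 note: thousands of bead-calibrated equivalent soluble fluorophore molecules from median cell fluorescence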); details: 520 nm autofluorescence, flow cytometry, 3 h, at 33 µM, stronger effect = higher value, zero means same as solvent-only cells
# [7] = measured here: daughter cell gate
# [8] = measured here: mother cell gate
# [9] = measured here: daughter cell gate response
# [10] = measured here: mother cell gate response
SMILES,GFP response vs DMSO [1],"GFP response vs DMSO [1, 7]","GFP response vs DMSO [1, 8]",GFP response relative to DMSO [2],"GFP response relative to DMSO [2, 9]","GFP response relative to DMSO [2, 10]",GFP response vs DMSO [3],"GFP response, % of DMSO [4]","GFP response, % of DMSO [5]","GFP response, % of DMSO [5, 7]","GFP response, % of DMSO [5, 8]",fluorescence change (kMESF span) [6]
Nc1ccccc1SC(C[N+](=O)[O-])c1ccccc1 (configuration not stated),93.3% (inactive),96.3%,87.6%,173% (active),170%,169%,112% (inactive),112% (inactive),92.2% (inactive),100%,81.8%,0.62 (inactive)
Cc1cc(O)ccc1NC(=O)c1ccccc1,98.4% (inactive),98.4%,95.6%,96.7% (inactive),92.8%,–,102% (inactive),102% (inactive),98.3% (inactive),–,–,–
CCCNC(=O)COC(=O)c1ccc(S(=O)(=O)N2CCCC2)cc1,97.2% (inactive),89.4%,88.1%,94.9% (inactive),82.6%,–,98.8% (inactive),99.8% (inactive),99.7% (inactive),90.5%,78.8%,–
Cc1cccc(C)c1NC(=O)C(Cl)C(=O)c1ccccc1 (configuration not stated),89.9% (inactive),87.6%,82.5%,241% (active),168%,252%,100% (inactive),101% (inactive),99.7% (inactive),95.4%,87.8%,0 (inactive)
Cc1ccc2c(nc3s/c(=C\c4ccc(-c5ccccc5C(=O)O)o4)c(=O)n32)c1C,119% (inactive),117%,117%,243% (active),218%,259%,346% (active),119% (inactive),157% (active),158%,154%,–
CCCc1cc(NCc2ccccn2)n2nc(C)c(-c3ccccc3)c2n1,108% (inactive),88%,91.2%,172% (active),–,148%,143% (inactive),107% (inactive),92.6% (inactive),81.7%,77.3%,–
Cc1[nH]c(-c2ccccn2)nc(=S)c1Cl,106% (inactive),98.1%,95.8%,303% (active),215%,266%,118% (inactive),–,107% (inactive),115%,91.5%,–
Cc1ccc(CS(=O)(=O)c2ncc(Cl)c(C(=O)Nc3nnc(C(C)C)s3)n2)cc1,96.2% (inactive),96.1%,94%,108% (inactive),–,99.5%,103% (inactive),100% (inactive),101% (inactive),94%,100%,–
O=C(/C=C/Sc1ncn[nH]1)c1ccc(Cl)cc1,106% (inactive),106%,99.8%,213% (active),198%,214%,114% (inactive),89.5% (inactive),110% (inactive),108%,104%,2.12 (inactive)
Oc1ccc2ccccc2c1N=Nc1nccs1,101% (inactive),98.1%,98%,163% (active),151%,165%,116% (inactive),89.3% (inactive),105% (inactive),101%,102%,0.51 (inactive)
Cc1cc(O)c(C(=O)/C=C/c2c(F)c(F)c(F)c(F)c2F)c(=O)o1,98.2% (inactive),103%,94.9%,152% (active),145%,160%,109% (inactive),101% (inactive),97.3% (inactive),101%,94.4%,9.67 (inactive)
Cc1ccccc1NC(=O)COC(=O)c1cc(=O)c2ccccc2o1,99.7% (inactive),–,104%,98.7% (inactive),98.7%,86%,97.8% (inactive),95.4% (inactive),104% (inactive),–,–,–
